# Values joined by “and” are separate entries in the source; they are usually repeats but may differ in a detail not shown here. Equal entries are not always repeated. Structures can show the parent of a compound that is named as a salt. About 620 (11%) of roughly 5,800 compounds showed activity.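 How the source made its calls: active = score above a cut-off or among the top three wells of a plate; in these data no inactive exceeds 0.85.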 Shown is part of a subset that was picked to be rich in actives.
# System: primary human hepatic stellate cells (donor 1)
# Experiment: scaled lipid accumulation score (0 = DMSO-like, 1 = nortriptyline-like); higher = stronger HSC inactivation (lipid re-accumulation), active = hit call of the paper
# Details: 48 h
# [1] = library stock concentration: 10 mM
# [2] = library stock concentration: 80 uM
# [3] = library stock concentration: 400 uM
# [4] = library stock concentration: 2 mM
# [5] = library stock concentration: 3.33 mM
# [6] = library stock concentration: 6.2 mM
# [7] = library stock concentration: 1 mM
smiles,measurement,setting,value
O=C(Nc1cccc(Nc2ncc(Br)c(NCCc3c[nH]cn3)n2)c1)N1CCCC1,scaled lipid accumulation score,[1],0.978 (active)
O=C(NCCCNc1nc(Nc2cccc(NC(=O)N3CCCC3)c2)ncc1I)c1cccs1 [listing 1 of 4 here],scaled lipid accumulation score,[1],1.2 (active)
O=C(NCCCNc1nc(Nc2cccc(NC(=O)N3CCCC3)c2)ncc1I)c1cccs1 [listing 2 of 4 here],scaled lipid accumulation score,[1],0.937 (active)
O=C(NCCCNc1nc(Nc2cccc(NC(=O)N3CCCC3)c2)ncc1I)c1cccs1 [listing 3 of 4 here],scaled lipid accumulation score,[2],≤ -0.016 (inactive)
same,scaled lipid accumulation score,[3],≤ -0.016 (inactive) and ≤ -0.005 (inactive)
same,scaled lipid accumulation score,[4],≤ -0.016 (inactive) and 0.235 (inactive)
same,scaled lipid accumulation score,[5],0.048 (inactive)
NCCC(=O)NCCc1c[nH]cn1 [Carcinine],scaled lipid accumulation score,,0.074 (inactive)
O=C(Nc1cccc(Nc2ncc(Br)c(NCCc3cnc[nH]3)n2)c1)N1CCCC1,scaled lipid accumulation score,[2],≤ 0 (inactive)
same,scaled lipid accumulation score,[3],≤ 0 (inactive) and ≤ -0.005 (inactive)
same,scaled lipid accumulation score,[4],≤ 0 (inactive) and ≤ -0.005 (inactive)
same,scaled lipid accumulation score,[5],≤ 0 (inactive)
same,scaled lipid accumulation score,[1],0.029 (inactive) and 0.7 (inactive)
O=C(NCCCNc1nc(Nc2cccc(NC(=O)N3CCCC3)c2)ncc1I)c1cccs1 [listing 4 of 4 here],scaled lipid accumulation score,[1],1.07 (active)
CC(=O)Oc1ccc2c(c1)CCC1C2CC[C@]2(C)C(=O)CCC12 (some centres undefined) [Estrone acetate],scaled lipid accumulation score,[1],≤ 0 (inactive)
CCCCn1c(=O)c2c(ncn2CC(C)=O)n(CCCC)c1=O [Denbufylline],scaled lipid accumulation score,[6],≤ -0.006 (inactive)
CCCCc1nc2ccn(Cc3cccs3)c(=O)c2n1Cc1ccc(-c2ccccc2-c2nn[nH]n2)cc1,scaled lipid accumulation score,[1],≤ -0.006 (inactive)
Cc1cc(C(=O)O)sc1C(N)C(=O)O (centres undefined),scaled lipid accumulation score,[1],0.007 (inactive)
CCCn1c(=O)[nH]c(=O)c2[nH]cnc21 [3-n-Propylxanthine],scaled lipid accumulation score,[1],≤ 0 (inactive)
CCOC(=O)c1[nH]c2cc(Cl)ccc2c1C(C(=O)NC(C)(C)C)N(C=O)Cc1ccc(Cl)cc1 (centres undefined),scaled lipid accumulation score,[5],≤ -0.009 (inactive)
same,scaled lipid accumulation score,[1],0.547 (inactive)
Nc1nc(SCc2ccc([N+](=O)[O-])cc2)c2ncn([C@@H]3O[C@H](CO)[C@H](O)C3O)c2n1 (stereo partly drawn) [S-(4-Nitrobenzyl)-6-thioguanosine],scaled lipid accumulation score,[1],0.41 (inactive)
O=C(O)CCC/C=C\C[C@H]1[C@@H](O)CC(=O)[C@@H]1/C=C/[C@@H](O)CCc1ccccc1 [17-phenyl trinor Prostaglandin D2],scaled lipid accumulation score,[7],≤ 0 (inactive)
CNc1nc(-c2ccc3c(N)n[nH]c3c2)cc(N2C[C@@H](C(=O)NC3CCCCC3)CC[C@H]2C)n1,scaled lipid accumulation score,[2],≤ -0.016 (inactive)
same,scaled lipid accumulation score,[3],≤ -0.016 (inactive)
same,scaled lipid accumulation score,[4],≤ -0.016 (inactive)
same,scaled lipid accumulation score,[5],≤ 0 (inactive)
same,scaled lipid accumulation score,[1],0.741 (inactive) and 0.773 (inactive)
CN(NC(=O)CC(=O)NN(C)C(=S)c1ccccc1)C(=S)c1ccccc1 [Elesclomol (STA-4783)],scaled lipid accumulation score,[5],≤ 0 (inactive)
same,scaled lipid accumulation score,[1],≤ 0 (inactive)
Cn1c(-c2ccc3c(c2)OCO3)cc(=O)c2ccccc21 [Graveoline],scaled lipid accumulation score,,≤ 0 (inactive)
O=c1cc(-c2ccccc2F)[nH]c2cc3c(cc12)OCO3 [CHM-1 hydrate],scaled lipid accumulation score,[1],0.875 (active)
O=C(NC(NC(=S)Nc1ccc(F)c([N+](=O)[O-])c1)C(Cl)(Cl)Cl)C(c1ccccc1)c1ccccc1 (centres undefined),scaled lipid accumulation score,[2],≤ 0 (inactive)
same,scaled lipid accumulation score,[3],0.081 (inactive)
same,scaled lipid accumulation score,[4],0.01 (inactive)
same,scaled lipid accumulation score,[5],≤ -0.009 (inactive)
same,scaled lipid accumulation score,[1],0.019 (inactive) and 0.171 (inactive) and 0.352 (inactive)
O=C(NC1CCNCC1)c1n[nH]cc1NC(=O)c1c(Cl)cccc1Cl,scaled lipid accumulation score,[2],0.367 (inactive)
same,scaled lipid accumulation score,[3],0.117 (inactive) and 0.282 (inactive)
same,scaled lipid accumulation score,[4],0.26 (inactive) and 0.49 (inactive)
same,scaled lipid accumulation score,[5],0.109 (inactive)
same,scaled lipid accumulation score,[1],0.212 (inactive) and 0.239 (inactive) and 0.462 (inactive)
C[C@H](CCCO)[C@H]1CC[C@H]2[C@@H]3[C@H](O)C[C@H]4C[C@H](O)CC[C@]4(C)[C@H]3C[C@H](O)[C@]12C [Petromyzonol],scaled lipid accumulation score,[7],0.043 (inactive)
Cn1cc(-c2ccc(F)c(C(F)(F)F)c2)nc1C1CCN(c2ncnc3[nH]ncc23)CC1,scaled lipid accumulation score,[2],0.021 (inactive)
same,scaled lipid accumulation score,[3],0.015 (inactive)
same,scaled lipid accumulation score,[4],0.054 (inactive)
same,scaled lipid accumulation score,[1],0.371 (inactive)
CCc1ccc2c(O)c3c(cc2c1C(=O)OC)C(=O)c1c(O)ccc(O)c1C3=O [Bisanhydrorutilantinone],scaled lipid accumulation score,[1],0.11 (inactive)
CCCCC[C@@H](O)/C=C/[C@@H]1[C@@H](C/C=C\CCCC(=O)O)[C@@H](O)C[C@H]1O [15(R)-Prostaglandin F2.alpha.],scaled lipid accumulation score,[7],≤ 0 (inactive)
C=C1CC2(O)OC3(CC2C(C)C)C(C)CCC13 (centres undefined) [Curcumol],scaled lipid accumulation score,[5],≤ 0 (inactive)
same,scaled lipid accumulation score,[1],≤ 0 (inactive)
CCn1c2ccccc2c2cc(Nc3ccnc(NCCCN4CCOCC4)n3)ccc21,scaled lipid accumulation score,[5],0.673 (inactive)
same,scaled lipid accumulation score,[1],0.087 (inactive)
CCn1c(=O)[nH]c2ccccc21,scaled lipid accumulation score,[1],≤ -0.006 (inactive)
CCn1c2ccccc2c2cc(CNC)ccc21.Cl,scaled lipid accumulation score,[1],0.872 (active)
CCCCCCCC/C=C\CCCCCCCC(=O)NCCS(=O)(=O)O [N-Oleoyl Taurine],scaled lipid accumulation score,[7],0.011 (inactive)
C[C@@H](Oc1cc(-c2cnn(C3CCNCC3)c2)cnc1N)c1c(Cl)ccc(F)c1Cl [listing 1 of 2 here],scaled lipid accumulation score,[5],0.909 (active)
same,scaled lipid accumulation score,[1],0.863 (active)
C[C@@H](Oc1cc(-c2cnn(C3CCNCC3)c2)cnc1N)c1c(Cl)ccc(F)c1Cl [listing 2 of 2 here],scaled lipid accumulation score,[2],≤ 0 (inactive)
same,scaled lipid accumulation score,[3],0.145 (inactive)
same,scaled lipid accumulation score,[4],0.477 (inactive)
same,scaled lipid accumulation score,[1],0.242 (inactive)
CC(Oc1cc(-c2cnn(C3CCNCC3)c2)cnc1N)c1c(Cl)ccc(F)c1Cl [(S)-crizotinib],scaled lipid accumulation score,[5],0.504 (inactive)
same,scaled lipid accumulation score,[1],0.396 (inactive)
CCCCCCCCCCCCCCCCOC[C@H](COP(=O)([O-])OCC[N+]1(C)CCCC1)OC(C)=O [Pyrrolidino PAF C-16],scaled lipid accumulation score,[7],≤ 0 (inactive)
C[N+]1(C)CCCC1C(=O)O (centres undefined) [Stachydrine hydrochloride],scaled lipid accumulation score,,0.046 (inactive)
O=C(/C=C\n1cnc(-c2cc(C(F)(F)F)cc(C(F)(F)F)c2)n1)N1CC(F)(F)C1,scaled lipid accumulation score,[5],≤ -0.009 (inactive)
same,scaled lipid accumulation score,[1],0.294 (inactive)
CCCCC[C@](C)(O)/C=C/[C@@H]1[C@@H](C/C=C\CCCC(=O)OC)[C@@H](O)C[C@H]1O [15(S)-15-methyl Prostaglandin F2.alpha. methyl ester],scaled lipid accumulation score,[7],≤ 0 (inactive)
CC(Cc1ccccc1)(NC(=O)CN)c1ccccc1 (racemic),scaled lipid accumulation score,[1],0.922 (active)
CC(N)(Cc1ccc(O)cc1)C(=O)O (racemic) [DL-alpha-Methyl-p-tyrosine],scaled lipid accumulation score,[1],0.213 (inactive)
CC(Cc1ccccc1)(NC(=O)CN)c1ccccc1 (centres undefined) [Remacemide hydrochloride],scaled lipid accumulation score,[1],0.479 (inactive)
COc1ccc(-c2cc(=O)c3c(O)c(OC)c(OC)cc3o2)cc1O [Eupatorin],scaled lipid accumulation score,[1],0.725 (inactive)
CC(C)Cn1c(=O)n(C)c(=O)c2nc[nH]c21 [Isobutylmethylxanthine],scaled lipid accumulation score,library stock concentration: 9 mM,≤ 0 (inactive)
O=C[C@H](O)[C@@H](O)[C@H](O)CO [Xylose],scaled lipid accumulation score,[5],≤ 0 (inactive)
same,scaled lipid accumulation score,[1],0.028 (inactive)
CN1CC2c3ccccc3Oc3ccc(Cl)cc3C2C1 (centres undefined) [Asenapine maleate],scaled lipid accumulation score,[1],0.772 (inactive)
CN1CCN(C2=Nc3ccccc3Oc3ccc(Cl)cc32)CC1 [Loxapine Succinate],scaled lipid accumulation score,[5],≤ 0 (inactive)
same,scaled lipid accumulation score,[1],0.493 (inactive)
CN1CCN(C2=Nc3ccccc3Oc3ccc(Cl)cc32)CC1,scaled lipid accumulation score,[1],0.608 (inactive)
CN1CC2c3ccccc3Oc3ccc(Cl)cc3C2C1 (centres undefined) [Asenapine],scaled lipid accumulation score,[5],0.156 (inactive)
same,scaled lipid accumulation score,[1],0.752 (inactive)
CN1CCN(C2=Cc3ccccc3Oc3ccc(Cl)cc32)CC1.O=C(O)/C=C/C(=O)O,scaled lipid accumulation score,[1],1.01 (active)
CN1CCN(C2=Nc3ccccc3Oc3ccc(Cl)cc32)CC1 [Loxapine succinate],scaled lipid accumulation score,,0.3 (inactive)
same,scaled lipid accumulation score,library stock concentration: 4.5 mM,0.253 (inactive)
same,scaled lipid accumulation score,[1],0.708 (inactive) and 0.486 (inactive)
CNc1nc(Nc2cnn(C3CCN(C4COC4)CC3F)c2Cl)ncc1C(F)(F)F (centres undefined),scaled lipid accumulation score,[5],≤ -0.009 (inactive)
same,scaled lipid accumulation score,[1],≤ 0 (inactive)
CCCCC(C)(O)CC=CC1C(O)CC(=O)C1CCCCCCC(=O)OC (centres undefined) [8-iso Misoprostol],scaled lipid accumulation score,[7],≤ 0 (inactive)
CN1CCN(c2nc3cc(C(F)(F)F)ccc3n3cccc23)CC1.O=C(O)/C=C\C(=O)O [listing 1 of 2 here],scaled lipid accumulation score,[1],1.15 (active)
CCc1cncnc1N1CCN(Cc2nc3ccc(C(F)(F)F)cc3[nH]2)CC1,scaled lipid accumulation score,[2],≤ 0 (inactive)
same,scaled lipid accumulation score,[3],≤ 0 (inactive)
same,scaled lipid accumulation score,[4],≤ 0 (inactive)
same,scaled lipid accumulation score,[5],≤ 0 (inactive)
same,scaled lipid accumulation score,[1],0.077 (inactive) and 0.419 (inactive) and ≤ 0 (inactive)
CN1CCN(c2nc3cc(C(F)(F)F)ccc3n3cccc23)CC1.O=C(O)/C=C\C(=O)O [listing 2 of 2 here],scaled lipid accumulation score,[1],0.974 (active)
CCCCC/C=C\C[C@@H](O)/C=C/c1cccc(C[C@@H](O)CCCCO)n1,scaled lipid accumulation score,library stock concentration: 100 uM,≤ -0.021 (inactive)
CCNC(=O)CCC/C=C\C[C@@H]1[C@@H](CC[C@@H](O)CCc2ccccc2)[C@H](O)C[C@@H]1O [Latanoprost ethyl amide],scaled lipid accumulation score,[7],≤ 0 (inactive)
O=C1NCCc2[nH]c(-c3ccnc(-c4cnc5ccccc5c4)c3)cc21 [MK-2 Inhibitor III],scaled lipid accumulation score,[5],≤ 0 (inactive)
C=C[C@H]1CN2CC[C@H]1C[C@H]2[C@H](O)c1ccnc2ccc(OC)cc12 [Quinine HCl Dihydrate],scaled lipid accumulation score,[5],0.077 (inactive)
same,scaled lipid accumulation score,[1],0.31 (inactive)
C=C[C@H]1CN2CC[C@H]1C[C@H]2[C@H](O)c1ccnc2ccc(OC)cc12 [Quinine sulfate],scaled lipid accumulation score,library stock concentration: 4.7 mM,0.308 (inactive)
same,scaled lipid accumulation score,[1],≤ 0 (inactive) and 0.364 (inactive)
C=C[C@H]1CN2CC[C@H]1C[C@H]2[C@H](O)c1ccnc2ccc(OC)cc12 [Quinine],scaled lipid accumulation score,[6],0.205 (inactive)
